This is an account of results in PubChem BioAssay AID748 (Sanford-Burnham Center for Chemical Genomics, 2007).

About 100 (0.1%) of roughly 96,000 compounds were called active. The sample holds actives, similar compounds and a random draw of the others, so the mix is not that of the screen.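 The calls were made as follows: active = displacement above 50% at 20 µM plus a fluorescence interference ratio under 1.5; inactive = the rest.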 Potency and affinity values are given separately.

This test has as its target Bcl-2-like protein 10 (Homo sapiens) (UniProt Q9HD36). Kind of test: Bcl-B/TR3 peptide binding disruption – biochemical, fluorescence polarization, FITC-TR3 peptide, selectivity assay for Bfl-1 inhibitor project, primary screen (AID 748).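 Also: plate controls were wells without compound for no effect and wells lacking Bcl-B protein for full effect.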 The note with it: FP displacement of FITC-TR3 peptide from Bcl-B; at 20 µM; active compounds read high. In general terms: Fluorescence polarisation rises when a labelled molecule tumbles more slowly, as on binding a larger partner.
On to `Cc1ccc(CC(=O)NC(C)CCc2ccccc2)cc1` (stereo unspecified), for which the displacement is 1% (inactive).
The value for `C=CCN1C(=O)CS/C1=N/c1nccs1` was 1.8% (inactive); that for `Nc1csnc1C(=O)O` was 1.9% (inactive); that for `COc1ccc(C2C(=O)N(C3CCCCC3)CC(=O)N2Cc2ccco2)cc1` (stereo unspecified) was -8.2% (inactive).
Consider `Cc1cccc(OCCCC(=O)Nc2ccc(N3CCCCC3)cc2)c1C`, for which the displacement is -5.7% (inactive).
On to `CCCCC(=O)Nc1ccc(NC(=O)CCCC)nc1`, for which the displacement is -8.6% (inactive).
Consider `CCOc1cc(C(=O)Nc2ccon2)cc(OCC)c1OCC`, for which the displacement is -15.8% (inactive).
The same measure for `O=C1CCC2(C(=O)O)Sc3ccccc3N12` (stereo unspecified): -5.3% (inactive); for `Cn1nnnc1SCCNCc1ccccc1F`: 1.2% (inactive).
On to `COCCn1c(SCC(=O)Nc2ccc(Cl)cn2)nc2ccccc21`, for which the displacement is -17% (inactive).
Consider `CCCOC(=O)Cc1n[nH]c(=O)[nH]c1=O`, for which the displacement is -2.4% (inactive).
`CC(=O)N1CCn2c3c(c(=O)c4cc(C)ccc42)CCC31` (stereo unspecified): the displacement was 4.4% (inactive).
For `Cc1cc(C(=O)O)c(C)n1-c1ccccc1`, the displacement is -1% (inactive).
The same measure for `O=C1NC(c2ccco2)Nc2ccccc21` (stereo unspecified): -1.7% (inactive); for `CCCSc1nc(N)c2c3c(sc2n1)CN(C)CC3`: 26.6% (inactive).
On to `COC(=O)c1cccc(NC(=O)CSc2nnc(C)n2Cc2ccccc2)c1`, for which the displacement was -10.5% (inactive).
As to `COc1ccc(Nc2nc(N3CCCC3)c3ccccc3n2)cc1`, the displacement was 12.9% (inactive).
As to `Cc1ccc(S(=O)(=O)Cc2ccc(C(=O)N3CCCC3)o2)cc1`, the displacement is -6.7% (inactive).
For the compound `COc1ccc(CNC(=O)c2noc3c2CCCC3)cc1`, the displacement is -8.9% (inactive).
With `O=C(COC(=O)C12CC3CC(CC(C3)C1)C2)Nc1ncc(Cl)cc1Cl`, the displacement is 31.8% (inactive).
On to `COc1ccc(N2Cc3cccc(C(=O)N4CCOCC4)c3C2=O)cc1`, for which the displacement is 4.6% (inactive).
For the compound `CC1CCCN(c2oc(-c3cccc4ccccc34)nc2C#N)C1` (stereo unspecified), the displacement was 6.4% (inactive).
As for `COc1ccc2nc(COC(=O)c3ccco3)c(C(C)=O)[n+]([O-])c2c1`, the displacement is 10.7% (inactive).
The same measure for `Cc1c(NS(=O)(=O)c2cccc(C(=O)NCc3ccccc3)c2)c(=O)n(-c2ccccc2)n1C`: 0.4% (inactive); for `CCOC(=O)CCc1c(C)nc2cc(-c3ccccc3OC)[nH]n2c1=O`: 4% (inactive); for `O=C(O)c1cnn2c(C(F)(F)F)cc(-c3ccco3)nc12`: 35.7% (inactive).
As for `O=C(Nc1ccc(N2CCN(c3ccc(O)cc3)CC2)cc1)Oc1ccccc1`, the displacement is -11.2% (inactive).
As to `Cc1ccc(S(=O)(=O)NC2=C(N3CCN(Cc4ccccc4)CC3)C(=O)c3ccccc3C2=O)cc1`, the displacement is 12.6% (inactive).
For `CCc1nnc(NC(=O)C(=O)NCCOC(=O)c2ccccc2Cl)s1`, the displacement is -14.4% (inactive).
Regarding `CS(=O)(=O)Nc1ccccc1C(=O)Nc1ccc2c(c1)OCCO2`, the displacement is -6.4% (inactive).
As for `CCn1c(SCC(=O)N2CCOCC2)nc2sc3c(c2c1=O)CCCC3`, the displacement is 4% (inactive).
The same measure for `N#CCCN1CCN(CCC#N)CC1`: -1.9% (inactive); for `O=C(NCCN1CCCCCC1)c1ccc(CS(=O)(=O)c2ccc(Br)cc2)o1`: 4.3% (inactive).
With `C=CCn1c(SCc2cc(=O)n3ccsc3n2)nc2scc(C3CC3)c2c1=O`, the displacement is -10.9% (inactive).
The value for `COc1ccc2c(c1)c(=O)oc1c(C)c(OCC(=O)N3CCc4ccccc4C3)ccc12` was 17.9% (inactive); that for `O=C(CCN1CCc2ccccc2CC1)c1ccc2c(c1)OCCO2` was 19.8% (inactive).
The same measure for `O=C(N/N=C/c1cccc(F)c1)c1cc(-c2ccco2)nc2ccccc12`: 39.5% (inactive); for `CCc1c(C)nc2[nH]nc(-c3ccccc3)n2c1=O`: 3.2% (inactive); for `CN(C)c1ccc2c(O)cc(=O)n(C)c2c1`: 13% (inactive).
For `CC1(C)Cc2nc3nc(SCC(=O)NCc4ccccc4)n(-c4ccccc4)c(=O)c3cc2CO1`, the displacement was -3.5% (inactive).
`Cc1nc(SCC(=O)NCc2ccco2)[nH]c(=O)c1C`: the displacement was -5.3% (inactive).
Take `Cc1ccc(NC(=O)CSc2nnc(-c3ccc(S(=O)(=O)N4CCOCC4)cc3)n2C)cc1`: the displacement is 0.6% (inactive).
As for `O=C(NCCCc1ccccc1)C1CCN(c2nnc(-n3cccc3)s2)CC1`, the displacement was 6.7% (inactive).
The same measure for `COc1ccccc1-c1nnc2sc(COc3ccccc3)nn12`: 0.4% (inactive).
In the case of `Cc1ccc(C(C(=O)NCc2ccco2)N(C(=O)Cn2nnc3ccccc32)c2ccccc2)o1` (stereo unspecified), the displacement is 2.5% (inactive).
On to `CC1CN(S(=O)(=O)c2cccc(C(=O)OCc3cc(=O)oc4cc(O)ccc34)c2)CC(C)O1` (stereo unspecified), for which the displacement is 16.7% (inactive).
In the case of `O=C1c2sc3nc4ccccc4n3c2C(=O)N1c1ccccc1Cl`, the displacement was 0.8% (inactive).
`CCOC(=O)C1CCN(Cc2nc3ccccc3c(=O)n2-c2ccc(F)cc2)CC1`: the displacement is -6.2% (inactive).
For `O=C(CN1C(=O)C2CCCCC2C1=O)Nc1nc(-c2ccccn2)cs1` (stereo unspecified), the displacement was -3.3% (inactive).
The same measure for `CCOC(=O)C1CCCN(C/C(O)=C(\C#N)c2nc(-c3ccc(Cl)cc3)cs2)C1` (stereo unspecified): 0% (inactive); for `CC(=O)NC12CC3CC(C1)CC(C(=O)OCC(=O)Nc1ncc(Cl)cc1Cl)(C3)C2`: 40.7% (inactive); for `Cc1ccc2c(c1)c1c3n2CCN(C(=O)CN2CCN(C)CC2)C3CCC1` (stereo unspecified): 15.1% (inactive).
`COc1ccc(NC(=O)C2CCN(C(=O)c3ccc(OC)cc3)CC2)cc1`: the displacement is 3.5% (inactive).
Turning to `O=C(CN1C(=O)C2CC=CCC2C1=O)Nc1nc2ccccc2[nH]1` (stereo unspecified), the displacement is 7.6% (inactive).
Consider `Cn1c(C(C#N)C(=O)c2sc3ccccc3c2Cl)nc2ccccc21` (stereo unspecified), for which the displacement was -2.9% (inactive).
With `CCCn1c(CCC(=O)O)ccc1-c1cccs1`, the displacement was 2.8% (inactive).
With `CS(=O)(=O)N(CCc1ccccc1)CC(=O)N1CCCCC1`, the displacement was 0.5% (inactive).
For `CC(CC(=O)c1cccs1)CC(=O)c1cccs1`, the displacement was -2.6% (inactive).
For `CCn1c(SCC(=O)c2ccc(O)c(O)c2)nnc1-c1ccc(C)cc1`, the displacement was 33% (inactive).
In the case of `Cc1c(N2C(=O)c3cccc4cccc(c34)C2=O)c(=O)n(-c2ccccc2)n1C`, the displacement was -13.8% (inactive).
As to `CCSc1nc(O)c(Cc2ccccc2)c(=O)[nH]1`, the displacement is 10.2% (inactive).
As for `O=C(Nc1ccc(N2CCOCC2)cc1)Nc1ccc(Cl)c(Cl)c1`, the displacement was -11.1% (inactive).
For `C=CCn1c(SCC(=O)NC2CCCC2)nc2scc(-c3ccco3)c2c1=O`, the displacement was 29.6% (inactive).
The same measure for `COc1ccc2c(c1)c(=O)oc1cc(OCC(=O)N3CCCC(C)C3)ccc12` (stereo unspecified): 31.5% (inactive); for `Cc1cc(C(F)F)n2ncc(C(=O)N3CCC(C(N)=O)CC3)c2n1`: 10.5% (inactive).
The value for `CCOC(=O)N1CCC(NC(=O)C2CCCN(C(=O)N3CCOc4ccccc43)C2)CC1` (stereo unspecified) was 3.1% (inactive).
Regarding `CCOC(=O)C1C(C#N)=C(N)OC(C)=C1c1ccncc1` (stereo unspecified), the displacement is 11.4% (inactive).
For `Cc1cccc(NC(=O)CSc2nnc(-c3ccco3)o2)c1C`, the displacement was 7.2% (inactive).
The value for `Cc1cc(NC(=O)COC(=O)C2CCN(S(=O)(=O)c3cccc(Cl)c3Cl)CC2)no1` was 1.9% (inactive); that for `COc1cccc(C(=O)NC2CC3CCCC(C2)N3CC(=O)Nc2ccc(N(C)C)cc2)c1` (stereo unspecified) was 7.7% (inactive).
Turning to `COc1ccccc1-n1nnnc1SCc1cc2c(cc1Br)OCO2`, the displacement is 2.6% (inactive).
In the case of `O=C(COC(=O)CCc1ccccc1)Nc1ncc(Cl)cc1Cl`, the displacement was 24.2% (inactive).
`Cc1ccc(SC(CC(=O)c2ccc(C)cc2)C(=O)O)cc1` (stereo unspecified): the displacement is -5% (inactive).
Turning to `Cc1ccc2c(c1C)NC(C)CC2C` (stereo unspecified), the displacement was -4.5% (inactive).
In the case of `COc1ccc(OCC(=O)Nc2cccc3cccnc23)cc1`, the displacement was -0.2% (inactive).
Turning to `CC(=O)Nc1ccc(S(=O)(=O)n2nc(-c3ccc(C)cc3)nc2N)cc1`, the displacement was -2.3% (inactive).
Turning to `CCn1c2ccccc2c2nnc(SCc3cc(=O)n4ccsc4n3)nc21`, the displacement is -0.4% (inactive).
Take `O=C1CN(C(=O)c2cnccn2)c2ccccc2N1`: the displacement was 7% (inactive).
As to `NC(=O)Cn1c(=O)n(CCCC(=O)NC2CCN(Cc3ccccc3)CC2)c(=O)c2ccccc21`, the displacement is 4.2% (inactive).
The value for `Cc1c(N2C(=O)c3ccc4c5c(ccc(c35)C2=O)CC4)c(=O)n(-c2ccccc2)n1C` was 112% (active).
In the case of `Cc1ccccc1Oc1ccc(S(=O)(=O)NCCC(=O)O)cc1`, the displacement was 0.5% (inactive).
The value for `O=C(c1cccnc1)N1CCc2ccccc21` was -1.9% (inactive); that for `Cc1ccc(NC(=O)CCn2nc(C)cc2C)c(C)c1` was -5% (inactive); that for `Cc1ccc2c(Cl)cc(Cl)c(OCC(=O)NCc3ccco3)c2n1` was 56.5% (active).
Take `COC(=O)c1ccccc1NC(=O)c1noc2c1CC(C(C)(C)C)CC2` (stereo unspecified): the displacement was -0.1% (inactive).
With `Cc1cccc(OCC(=O)Nc2ccc(N3CCN(S(C)(=O)=O)CC3)cc2)c1C`, the displacement was -12.3% (inactive).
The value for `CC(C)c1cc(=O)oc2c3c4c(cc12)CCCN4CCC3` was 59.5% (inactive); that for `Cc1ccc(NC(=O)CCc2ccc(S(=O)(=O)N3CCOCC3)cc2)c(C)c1` was 13.6% (inactive).
Turning to `CN(C)S(=O)(=O)c1ccc(C(=O)Nc2nnc(Cc3ccccc3)s2)cc1`, the displacement is -6.2% (inactive).
Turning to `Oc1ccc(C2=Nn3c(nnc3-c3ccco3)SC2)cc1O`, the displacement was 56.6% (active).
Turning to `Cc1ccc(OCC(=O)Nc2ccc(N3CCOCC3)cc2)cc1`, the displacement was 4.4% (inactive).
On to `CC(=O)Nc1nnc(SCC(=O)NCCOc2ccccc2)s1`, for which the displacement is -9.4% (inactive).
With `COC(=O)c1oc2ccc(Br)cc2c1NC(=O)c1ccccc1`, the displacement is -10.4% (inactive).
Take `COc1ccc(C2=Nn3c(nnc3-c3ccco3)SC2)cc1`: the displacement is 0.6% (inactive).
For `CCOC(=O)c1ccc(NC2OC(=O)c3ccccc32)cc1` (stereo unspecified), the displacement was -4.1% (inactive).
With `CCS(=O)(=O)/N=C(\N)c1ccccc1`, the displacement was 2.5% (inactive).
With `COc1ccc(-c2c(C)nn(-c3ccccc3)c2N)cc1`, the displacement is -8% (inactive).
For `O=C1CCSc2cccc3cccc(c23)N1`, the displacement was -2.2% (inactive).
For the compound `CC(=O)c1c(COC(=O)c2ccco2)nc2ccccc2[n+]1[O-]`, the displacement was 68.3% (active).
With `Cn1c(=O)c2c3c(sc2n2c(SCc4ccc5c(c4)OCO5)nnc12)COC(C)(C)C3`, the displacement was -8.4% (inactive).
The same measure for `Cc1ccc(SCC(=O)Nc2ccc(-c3nnc(-c4ccco4)o3)cc2)cc1`: -9.5% (inactive).
